aSyn UTR act – Activators via SNCA 5'UTR binding, MLPCN. 300,000 tested, 7.1% active. activity score, % (tested at 7.5 µM), hits read low. alpha-synuclein 5'UTR reporter, activators screen; in the data active means activity score below about -60%
* = called active by the depositor. The list is a sample of the results.

SMILES	aSyn UTR act
Cc1ccc(CN=c2c([N+](=O)[O-])nn(-c3ccc4c(c3)OCCO4)n2O)cc1	-132*
CC(=O)Nc1nc(-c2ccc3c(c2)CCO3)cs1	-125*
COc1cc2oc3ccccc3c(=O)c2cc1OC	-120*
CCc1c(C(=O)N/N=C/c2ccc(OCc3ccc(F)cc3)c(OC)c2)nnn1-c1nonc1N	-128*
Cc1occc1C(=O)N/N=C/C(Br)=C\c1ccccc1	-108*
N/C(CS(=O)(=O)c1ccccn1)=N\OC(=O)c1ccccc1Cl	-114*
O=C(COC(=O)c1c(F)cccc1Cl)NC1CCCC1	-78*
CN1C/C(=C\c2ccc(N3CCOCC3)cc2)C(=O)/C(=C/c2ccc(N3CCOCC3)cc2)C1	-427*
Cc1nc2ccc(C(=O)Nc3ccccc3Cl)cc2s1	-235*
C(=N\n1cnnc1)/c1cccc(OCCOc2ccccc2)c1	-65*
O=C(Nc1nc(-c2ccco2)cs1)c1ccccc1	-181*
CCOC(=O)c1ccc(N2CN(CC)CNC2=S)cc1	64
CC(C)S(=O)(=O)c1csc(C(=O)Nc2ccc(F)cc2)c1N	-100*
CCc1nnc(NC(=O)c2sc3nc4c(cc3c2N)CCCCCC4)s1	-75*
COc1ccc2nc(Cl)c(/C=N/Nc3ccccn3)cc2c1	-88*
Cc1ccc(CN2C3CCCC2CC(NC(=O)c2ccc(C)cc2)C3)cc1 (stereo not given)	-163*
c1ccc(Nc2nc(-c3ccncc3)cs2)cc1	-151*
CC(=O)Oc1ccc2occ(-c3ccccc3)c2c1	-137*
CCN(CC)CC#CC(OC)(c1ccccc1)c1ccccc1	-81*
NC(=O)c1cnn(-c2ccc3ccccc3c2)c1N	-125*
Cc1ccc(COc2ccc(Br)cc2/C=N/O)cc1	-156*
Clc1ccc(Cl)c(OCc2cc(-c3ccccc3Cl)on2)c1	-155*
O=C(c1cc(COc2ccc(F)cc2Cl)on1)N1C[C@H]2CC[C@H]1C2	-164*
CN(C)c1ccc(-c2noc(-c3ccccc3O)n2)cc1	71
Cc1ccc(C(=O)Nc2ncccc2S(=O)(=O)c2ccccc2)cc1	-154*
SMILES	aSyn UTR act
Cc1nn(-c2ccccc2)c(C)c1/C=N/NC(=O)c1cc(-c2ccccc2)n[nH]1	82
O=[N+]([O-])c1nn(-c2ccc3c(c2)OCCO3)n(O)c1=NCCC1=CCCCC1	-139*
O=S(=O)(Nc1ccc(-c2cn3ccsc3n2)cc1)c1ccc2c(c1)OCCO2	-67*
O=C(C1CCCCN1S(=O)(=O)c1ccccc1[N+](=O)[O-])N1CCCC1 (stereo not given)	-62*
O=C(O)c1cccc(S(=O)(=O)Nc2ccccc2C(=O)NCCc2ccccc2)c1	-64*
CC(C)C(=O)Nc1ccc(-c2csc(-c3ccccc3)n2)cc1	-205*
CC(=O)Nc1nc2cc3c(cc2s1)OCO3	-100*
COc1ccc(/C=C/C(=O)c2ccc(Cl)s2)cc1O	-147*
Cc1c(C(=O)Nc2cccnc2Cl)oc2ccccc12	-181*
CCN(CC)S(=O)(=O)c1ccc(N2CCOCC2)c(NC(=O)c2cc([N+](=O)[O-])ccc2Cl)c1	-164*
O=C(Nc1ccc2nn(-c3ccccc3)nc2c1)c1ccc2c(c1)OCCO2	-82*
COc1ccc(/C=C/C(=O)NC2CCCCCCC2)cc1S(=O)(=O)N1CCOCC1	-112*
O=C(COc1ccc(Br)cc1)N1CCc2ccccc21	-100*
COC(=O)c1cn(C(=O)/C=C/c2ccc(OC)c(OC)c2)c2ccccc12	-78*
O=C(NNC(=O)c1ccccc1O)c1cccc(Br)c1	-133*
CN1CCCN(C(=O)/C=C/c2ccc(Cl)cc2Cl)CC1	-62*
O=c1c2c(nc3cc(-c4ccccc4)[nH]n13)CCS2	-99*
O=C(COc1ccc(Cl)cc1Cl)Nc1cccc(-c2ccc(N3CCOCC3)nn2)c1	-72*
CC1Cc2ccccc2N1C(=O)CSc1ncc(-c2ccc(F)cc2)n1C (stereo not given)	-126*
Cc1ccc(C2=NNC3(CCOC(C)(C)C3)S2)cc1 (stereo not given)	-164*
CCOC(=O)N1CCN(C(=O)CSc2nnc(-c3ccc(C(C)(C)C)cc3)o2)CC1	-73*
Cc1ccccc1NC(=O)c1cnc2ccccn2c1=O	62
CCCCCc1ccc(-c2ccc(OC)cc2)nc1	-123*
COC(=O)c1ccc(Oc2cc(C)nc(-n3nc(C)cc3C)n2)cc1	65
CCCSc1nc2c(cnn2-c2ccccc2)c(=O)n1N	-83*
SMILES	aSyn UTR act
COc1ccc(C(=O)Nc2ccc(/C(C)=N/NC(=O)c3ccncc3)cc2)cc1	-108*
O=C1N(c2ccccc2)C[C@@H]2C[C@@H](c3cc4ccccc4o3)N3CCC[C@@]123	-594*
Cn1c(/C=C/c2ccc(Cl)cc2)c([N+](=O)[O-])c(=O)n(C)c1=O	-147*
Cc1cc2oc3ccc(NCCCN4CCOCC4)cc3c(=O)c2cc1C	-97*
Cc1ccc(NC(=O)c2ccc(OC(F)(F)F)cc2)cc1S(=O)(=O)N(C)C	-76*
Cc1ccc(-c2cc3ccccc3nc2N)cc1	-93*

Screening data as filed in PubChem.
